# Assay results reported in the antibiotic and cytotoxicity screens of Wong et al. (2023).
# About 3,300 (8.5%) of roughly 39,000 compounds were called active. This excerpt belongs to a sample that is enriched for actives.
# Tested on: HepG2
# Test: cytotoxicity call (relative viability < 0.9)
# Settings: 10 µM
row,Compound,cytotoxicity call
1,C[C@@H]1CN([C@@H](C)CO)C(=O)c2cccc(NS(=O)(=O)c3cn(C)cn3)c2O[C@@H]1CN(C)C(=O)Nc1ccc2c(c1)OCO2,inactive
2,C[C@H]1CN([C@@H](C)CO)C(=O)c2cc(NC(=O)Nc3ccc(F)cc3)ccc2O[C@H]1CN(C)C(=O)Nc1cccc2ccccc12,inactive
3,Cc1ccc(S(=O)(=O)Nc2ccc3c(c2)C(=O)N([C@@H](C)CO)C[C@H](C)[C@@H](CN(C)S(C)(=O)=O)O3)cc1,inactive
4,C[C@H](CO)N1C[C@H](C)[C@H](CN(C)CC2CCCCC2)OCCCC[C@H](C)Oc2ccc(NS(=O)(=O)c3ccccc3)cc2C1=O,inactive
5,C[C@H](CO)N1C[C@H](C)[C@@H](CN(C)S(=O)(=O)c2cn(C)cn2)Oc2ccc(N(C)C)cc2CC1=O,inactive
6,Cc1ccc(S(=O)(=O)N(c2cccc(-n3cc(CCC(=O)NO)nn3)c2)S(=O)(=O)c2ccc(C)cc2)cc1,active
7,C[C@H](CO)N1C[C@H](C)[C@@H](CN(C)Cc2ccc(Cl)c(Cl)c2)Oc2ccc(NC(=O)Nc3ccc(C(F)(F)F)cc3)cc2C1=O,active
8,C[C@H](CO)N1C[C@H](C)[C@H](CN(C)Cc2ccc(Cl)c(Cl)c2)OCCCC[C@H](C)Oc2ccc(NC(=O)Nc3ccc(F)cc3)cc2C1=O,active
9,COc1ccc(NC(=O)Nc2ccc3c(c2)C(=O)N([C@@H](C)CO)C[C@@H](C)[C@H](CN(C)C(=O)Cc2ccccc2)OCCCC[C@@H](C)O3)cc1,inactive
10,Cc1ccc(S(=O)(=O)Nc2ccc3c(c2)C(=O)N([C@@H](C)CO)C[C@@H](C)[C@@H](CN(C)S(C)(=O)=O)O3)cc1,inactive
11,Cc1cc(=O)nc(SCC(N)=O)[nH]1,active
12,C[C@H]1CN([C@@H](C)CO)C(=O)Cc2cc(NC(=O)Cn3cnnn3)ccc2O[C@H]1CN(C)C(=O)Nc1ccc(C(F)(F)F)cc1,inactive
13,C[C@@H]1CN([C@@H](C)CO)C(=O)Cc2cc(NC(=O)c3ccncc3)ccc2O[C@@H]1CN(C)Cc1ccc(Oc2ccccc2)cc1,active
14,C[C@@H]1CN([C@H](C)CO)C(=O)Cc2cc(NC(=O)NC3CCCCC3)ccc2O[C@@H]1CN(C)Cc1ccc(C(F)(F)F)cc1,inactive
15,COc1ccc(S(=O)(=O)Nc2ccc3c(c2)C(=O)N([C@H](C)CO)C[C@H](C)[C@H](CN(C)C(=O)Nc2c(C)noc2C)OCCCC[C@@H](C)O3)cc1,inactive
16,CC(C)=CCc1c(O)cc2oc(C)cc(=O)c2c1O,inactive
17,COc1cccc(S(=O)(=O)Nc2ccc3c(c2)[C@@H]2C[C@H](CC(=O)NCCc4ccccc4)O[C@@H](CO)[C@@H]2O3)c1,inactive
18,N#CCSc1n[nH]c(=O)[nH]c1=O,inactive

row,Compound,cytotoxicity call
1,Cc1ccc([C@@H](N)c2ccncc2)cc1,inactive
2,C=CCOc1nc(NCC)nc(N(C)C)n1,inactive
3,C[C@@H]1CN([C@H](C)CO)C(=O)c2cccc(NC(=O)C3CC3)c2O[C@@H]1CN(C)S(=O)(=O)c1ccc(F)cc1,inactive
4,Cc1noc(C)c1NC(=O)Nc1ccc2c(c1)CC(=O)N([C@H](C)CO)C[C@@H](C)[C@H](CN(C)Cc1ccc(Cl)c(Cl)c1)O2,inactive
5,Cc1noc(C)c1S(=O)(=O)Nc1ccc2c(c1)CC(=O)N([C@H](C)CO)C[C@H](C)[C@H](CN(C)CC1CC1)O2,inactive
6,C[C@H]1CCCCO[C@H](CN(C)Cc2ccc(C(F)(F)F)cc2)[C@@H](C)CN([C@@H](C)CO)C(=O)c2cc(NC(=O)CCC(F)(F)F)ccc2O1,active
7,NCC(=O)Nc1ccc(Br)cc1,inactive
8,CC(C)(C)OC(=O)C[C@H]1CC=CC[C@@H](CC(=O)NCCO)C(=O)N[C@@H](Cc2ccccc2)COC1=O,inactive
9,COc1ccc(S(=O)(=O)N(C)C[C@H]2Oc3ccc(N(C)C)cc3CC(=O)N([C@@H](C)CO)C[C@H]2C)cc1,inactive
10,O=C(C[C@@H]1CC[C@@H]2[C@H](COC[C@H](O)CN2C(=O)Nc2ccc(Cl)c(Cl)c2)O1)NCc1ccc(Cl)c(Cl)c1,inactive
11,Cc1noc(C)c1S(=O)(=O)N(C)C[C@H]1OCCCC[C@@H](C)Oc2ccc(NC(=O)Nc3ccc(C(F)(F)F)cc3)cc2C(=O)N([C@@H](C)CO)C[C@@H]1C,inactive
12,O=C(C[C@H]1C[C@H]2c3cc(NS(=O)(=O)c4ccc(F)cc4)ccc3O[C@H]2[C@H](CO)O1)NC1CCCCC1,inactive
13,Cc1noc(C)c1NC(=O)Nc1ccc2c(c1)CC(=O)N([C@H](C)CO)C[C@@H](C)[C@@H](CN(C)CC1CC1)O2,inactive
14,COc1c(C)cc(-c2cc3c(c(CCc4ccccc4)n2)[Si](C(C)C)(C(C)C)O[C@H]3c2ccccc2)cc1C,inactive
15,C[C@@H]1CCCCO[C@H](CN(C)S(=O)(=O)c2ccc(Cl)cc2)[C@@H](C)CN([C@H](C)CO)C(=O)c2cc(NC(=O)Nc3cccc4ccccc34)ccc2O1,inactive
16,COc1ccc(NC(=O)Nc2ccc3c(c2)CC(=O)N([C@@H](C)CO)C[C@H](C)[C@H](CN(C)Cc2ccc(Oc4ccccc4)cc2)O3)cc1,active
17,C[C@@H]1CN([C@@H](C)CO)C(=O)Cc2cc(NC(=O)c3ccncc3)ccc2O[C@H]1CN(C)S(=O)(=O)c1cccs1,inactive
